Assay results reported in PubChem BioAssay.
Calls of active or inactive are those of the source. Unless noted, no rule for the calls is given here.

How the values were obtained:
[1] = anti-His antibody binders, primary screen, artefact control for SMM control protein annotation, biochemical, small-molecule microarray, 635 nm fluorescence (AID 1128); details: anti-His Alexa647 antibody binding, higher = more signal;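 also: score merges feature fluorescence with signal-to-noise for each printed compound spot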
[2] = system: Human papillomavirus type 1a E7 protein (residues 1-88); test: HPV1a E7 small-molecule binders, primary screen, biochemical, small-molecule microarray, residues 1-88, 635 nm (AID 1129); details: small-molecule microarray binding, fluorescence 635 nm; higher = more signal
[3] = target: Focal adhesion kinase 1 (Homo sapiens) (UniProt Q05397); test: small-molecule microarray binders of FAK, primary screen, biochemical, 635/667 nm fluorescence, BSA, DTT (AID 1130); details: PTK2 binding, 635 nm fluorescence, higher = more signal;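 also: composite of spot emission at 667 nm and signal to noise over triplicate slides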
[4] = system: Fibrinogen (Alexa647-labelled); test: fibrinogen binders on compound microarrays, profiling panel, artefact control for SMM control-protein annotation, biochemical, small-molecule microarray, 635/667 nm fluorescence (AID 1131); details: fibrinogen-A647 binding fluorescence, higher = more signal;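 also: z-score merges 667 nm fluorescence with per-spot signal-to-noise over triplicate slides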
[5] = target: Follistatin (Homo sapiens) (UniProt P19883); test: follistatin binders on small-molecule microarrays, primary screen, biochemical, small-molecule microarray, 635/667 nm fluorescence (AID 1132); details: FST binding, 635 nm fluorescence, higher = more signal
[6] = target: Fibroblast growth factor 2 (Homo sapiens) (UniProt P09038); test: FGF2 binders on small-molecule microarrays, primary screen, biochemical, small-molecule microarray, 635/667 nm fluorescence (AID 1133); details: small-molecule microarray binding, FGF2, fluorescence 635/667; higher = more signal
[7] = mitochondrial membrane potential change in A549 cells, profiling panel, cell-based, JC-1 fluorescence, basal, 24 h, 100 nL (AID 1138); details: higher = more signal;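 also: A549 lung adenocarcinoma cells under basal conditions with no added stimulus; test concentration not given here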
[8] = system: Lefty1; test: Lefty1 binders on small-molecule microarrays, primary screen, biochemical, small-molecule microarray, 635/667 nm fluorescence (AID 1139); details: small-molecule microarray binding, fluorescence 635/667; higher = more signal
[9] = system: wheat germ agglutinin (Triticum aestivum), Alexa647-labelled; test: wheat germ agglutinin binders on compound microarrays, profiling panel, artefact control for SMM control-protein annotation, biochemical, small-molecule microarray, 635/667 nm fluorescence (AID 1140); details: WGA-A647 binding, 635 nm fluorescence, higher = more signal;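 also: score merges 667 nm feature emission with signal to noise over triplicate slides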
[10] = target: Luciferin 4-monooxygenase (Photinus pyralis) (UniProt P08659); test: firefly luciferase enzyme inhibitors, primary screen, biochemical, luminescence, purified enzyme, 2006 set (AID 1141); details: SteadyGlo luminescence, 30 min, higher = more signal, called active from +8 up or from −8 down;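 also: cell-free assay with purified firefly luciferase at 100 ng per well in PBS; test concentration not given here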
[11] = system: Wnt5a (protein binding on small-molecule microarray); test: Wnt5a binders on small-molecule microarray, primary screen, biophysical, 635/667 nm fluorescence (AID 1142); details: 635 nm fluorescence, higher = more signal;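 also: fluorescence read at 667 nm with signal to noise per printed feature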
[12] = cell viability in Huh7 cells, primary screen, cytotoxicity control for HCV replication inhibitor project, CellTiter-Glo luminescence, basal, 48 h (AID 1143); details: Huh7 HCV replicon, higher = more signal, called active from +8 up or from −8 down;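 also: Huh7 hepatoma cells carrying a hepatitis C replication reporter with no stimulus; test concentration not given here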
[13] = P. aeruginosa biofilm formation inhibitors, primary screen, PAO1 strain, BacTiter-Glo luminescence, LB-PBS (AID 1144); details: 12 h, higher = more signal
[14] = CREB reporter modulators without forskolin, primary screen, cell-based, PC12, CRE-LacZ reporter, unstimulated (AID 1145); details: no forskolin, luminescence, 4.5 h, higher = more signal, called active from +8 up or from −8 down
[15] = CREB reporter modulators under forskolin, primary screen, cell-based, PC12, CRE-LacZ reporter, forskolin-stimulated (AID 1146); details: luminescence, 4.5 h, higher = more signal, called active from +8 up or from −8 down;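 also: PC12 cells with 6xCRE LacZ reporter stimulated by forskolin 10 µM; beta-galactosidase reporter signal reflecting CREB driven transcription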
[16] = target: Streptavidin (Streptomyces avidinii) (UniProt P22629); test: streptavidin binders on small-molecule microarray, primary screen, artefact control for SMM compound annotation, biophysical, 635/667 nm fluorescence (AID 1147); details: streptavidin binding, higher = more signal;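 also: signal reflects streptavidin binding to arrayed compounds as a control protein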
[17] = small-molecule binders of probe aInhba, primary screen, biochemical, small-molecule microarray, 635/667 nm fluorescence (AID 1148); details: higher = more signal;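 also: score merges 667nm spot fluorescence with signal-to-noise for antibody binding to printed compounds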
[18] = target: Torsin-1A (Homo sapiens) (UniProt O14656); test: torsin A binders from cell lysate, primary screen, small-molecule microarray, wild-type, 635/667 nm (AID 1149); details: COS7 hTOR1A-WT lysate, 635 nm fluorescence, higher = more signal
[19] = target: Torsin-1A (Homo sapiens) (UniProt O14656); test: small-molecule binders of mutant TOR1A in lysate, primary screen, cell lysate, small-molecule microarray, COS7 lysate, 635/667 nm fluorescence (AID 1150); details: COS7 hTOR1A mutant lysate, 635 nm fluorescence, higher = more signal;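 also: score pools 667 nm emission and signal to noise measuring lysate protein binding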
[20] = system: Sonic hedgehog protein (Shh); test: small-molecule binders of Shh protein, primary screen, biochemical, small-molecule microarray, 635/667 nm fluorescence (AID 1151); details: small-molecule microarray binding, 635 nm fluorescence; higher = more signal;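 also: Shh protein binding to compounds spotted on small-molecule microarray slides; score combines spot fluorescence intensity with signal-to-noise across triplicate slides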

Luciferin 4-monooxygenase (Photinus pyralis), sequence (P08659 whole entry, looked up): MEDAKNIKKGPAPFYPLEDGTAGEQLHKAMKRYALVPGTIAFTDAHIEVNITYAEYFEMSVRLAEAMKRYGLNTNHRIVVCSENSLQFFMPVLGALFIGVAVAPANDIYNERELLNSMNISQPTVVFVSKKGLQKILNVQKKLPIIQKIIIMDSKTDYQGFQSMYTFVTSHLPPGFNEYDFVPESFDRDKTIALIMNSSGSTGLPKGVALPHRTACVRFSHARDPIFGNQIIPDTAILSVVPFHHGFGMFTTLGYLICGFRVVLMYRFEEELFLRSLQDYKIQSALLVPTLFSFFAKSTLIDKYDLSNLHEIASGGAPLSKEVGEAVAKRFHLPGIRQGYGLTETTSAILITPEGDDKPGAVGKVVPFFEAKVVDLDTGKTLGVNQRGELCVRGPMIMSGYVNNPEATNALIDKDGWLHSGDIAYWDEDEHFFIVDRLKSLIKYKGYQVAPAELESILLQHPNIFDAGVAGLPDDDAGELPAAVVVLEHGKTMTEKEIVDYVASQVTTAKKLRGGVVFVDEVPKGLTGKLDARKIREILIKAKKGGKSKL
Torsin-1A (Homo sapiens), sequence (O14656 whole entry, looked up): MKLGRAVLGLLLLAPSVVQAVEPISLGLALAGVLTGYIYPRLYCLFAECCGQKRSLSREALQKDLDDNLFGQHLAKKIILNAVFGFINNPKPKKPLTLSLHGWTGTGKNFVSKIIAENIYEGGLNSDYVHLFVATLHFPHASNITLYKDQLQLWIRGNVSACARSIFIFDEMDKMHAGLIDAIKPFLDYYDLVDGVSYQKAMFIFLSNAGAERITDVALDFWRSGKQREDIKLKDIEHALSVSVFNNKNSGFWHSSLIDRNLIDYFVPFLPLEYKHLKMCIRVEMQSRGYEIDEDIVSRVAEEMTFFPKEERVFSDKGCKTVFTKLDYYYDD
Streptavidin (Streptomyces avidinii), sequence (P22629 whole entry, looked up): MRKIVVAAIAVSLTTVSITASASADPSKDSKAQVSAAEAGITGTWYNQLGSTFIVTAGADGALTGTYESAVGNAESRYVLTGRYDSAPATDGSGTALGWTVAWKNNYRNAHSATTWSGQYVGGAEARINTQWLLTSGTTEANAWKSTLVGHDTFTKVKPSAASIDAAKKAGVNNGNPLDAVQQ
Follistatin (Homo sapiens), sequence (P19883 whole entry, looked up): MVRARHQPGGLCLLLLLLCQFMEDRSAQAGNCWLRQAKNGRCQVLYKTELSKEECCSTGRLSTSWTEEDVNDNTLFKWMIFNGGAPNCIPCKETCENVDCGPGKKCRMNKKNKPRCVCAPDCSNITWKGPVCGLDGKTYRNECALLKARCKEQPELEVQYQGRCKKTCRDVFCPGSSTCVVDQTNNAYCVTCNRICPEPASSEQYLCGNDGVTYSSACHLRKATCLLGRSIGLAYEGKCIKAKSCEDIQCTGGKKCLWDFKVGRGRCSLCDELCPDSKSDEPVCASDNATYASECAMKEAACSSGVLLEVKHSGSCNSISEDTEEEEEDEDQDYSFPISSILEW
Fibroblast growth factor 2 (Homo sapiens), sequence (P09038 whole entry, looked up): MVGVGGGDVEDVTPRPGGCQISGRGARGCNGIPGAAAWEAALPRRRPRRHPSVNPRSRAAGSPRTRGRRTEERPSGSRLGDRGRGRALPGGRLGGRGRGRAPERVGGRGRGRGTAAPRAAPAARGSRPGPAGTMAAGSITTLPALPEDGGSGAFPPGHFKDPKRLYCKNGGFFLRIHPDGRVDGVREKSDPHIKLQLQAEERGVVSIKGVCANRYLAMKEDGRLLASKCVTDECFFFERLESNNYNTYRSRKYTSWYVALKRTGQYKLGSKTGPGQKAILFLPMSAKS
Focal adhesion kinase 1 (Homo sapiens), sequence (Q05397 whole entry, looked up): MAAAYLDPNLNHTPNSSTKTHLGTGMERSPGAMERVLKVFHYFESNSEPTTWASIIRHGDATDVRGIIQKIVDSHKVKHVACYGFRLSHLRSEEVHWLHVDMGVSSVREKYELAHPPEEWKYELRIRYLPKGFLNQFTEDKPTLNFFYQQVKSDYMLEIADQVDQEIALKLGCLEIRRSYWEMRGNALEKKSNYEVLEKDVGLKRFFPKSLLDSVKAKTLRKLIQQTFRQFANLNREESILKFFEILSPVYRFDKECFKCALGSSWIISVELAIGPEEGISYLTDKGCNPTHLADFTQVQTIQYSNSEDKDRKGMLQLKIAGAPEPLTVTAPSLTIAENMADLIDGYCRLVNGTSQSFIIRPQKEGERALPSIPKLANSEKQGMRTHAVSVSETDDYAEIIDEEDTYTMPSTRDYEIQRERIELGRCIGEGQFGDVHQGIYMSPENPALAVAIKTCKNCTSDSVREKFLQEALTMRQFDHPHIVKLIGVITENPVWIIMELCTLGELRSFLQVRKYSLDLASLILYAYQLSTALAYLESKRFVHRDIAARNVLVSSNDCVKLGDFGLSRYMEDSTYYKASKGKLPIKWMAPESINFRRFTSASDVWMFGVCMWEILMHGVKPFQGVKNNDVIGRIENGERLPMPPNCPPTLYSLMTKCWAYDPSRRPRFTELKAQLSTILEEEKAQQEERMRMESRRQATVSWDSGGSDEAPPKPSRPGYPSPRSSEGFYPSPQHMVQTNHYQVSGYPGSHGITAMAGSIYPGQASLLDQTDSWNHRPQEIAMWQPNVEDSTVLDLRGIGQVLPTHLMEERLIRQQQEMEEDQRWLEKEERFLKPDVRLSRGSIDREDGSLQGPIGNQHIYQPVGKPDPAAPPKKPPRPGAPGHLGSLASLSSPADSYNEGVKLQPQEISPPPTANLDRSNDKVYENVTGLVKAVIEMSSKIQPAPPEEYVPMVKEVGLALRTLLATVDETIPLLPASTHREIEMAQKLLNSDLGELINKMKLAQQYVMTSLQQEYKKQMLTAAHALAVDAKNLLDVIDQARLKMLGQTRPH

| SMILES | composite z-score [1] | composite z-score [2] | composite z-score [3] | composite z-score [4] | composite z-score [5] | composite z-score [6] | z-score [7] | composite z-score [8] | composite z-score [9] | z-score [10] | composite z-score [11] | z-score [12] | z-score [13] | z-score [14] | z-score [15] | composite z-score [16] | composite z-score [17] | composite z-score [18] | composite z-score [19] | composite z-score [20] |
| --- | --- | --- | --- | --- | --- | --- | --- | --- | --- | --- | --- | --- | --- | --- | --- | --- | --- | --- | --- | --- |
| C=CCN1C(=O)[C@@]2(O[C@@H](CCO)[C@H]([Si](C)(C)c3ccc(OC)cc3)[C@H]2C)c2cc(N3CCCCC3=O)ccc21 | 2.63 | 1.16 | -0.19 | 0.745 | 1.36 | 0.821 | 0.225 | 1.23 | 0.302 | -0.0999 (inactive) | 0.282 | -5.3 (inactive) | -0.0131 (inactive) | 13.6 (active) | -0.639 (inactive) | 0.732 | 0.0471 | 0.683 | 0.417 | 1.6 |
| C=CCOC(=O)[C@H]1[C@@H]2C(=O)O[C@@H](c3ccccc3)[C@@H](c3ccccc3)N2[C@@H](c2ccc(OCCOC(=O)[C@H]3C[C@H]4C(=O)NCC(=O)N4[C@H]3c3cccc(OCCO)c3)cc2)[C@]12C(=O)Nc1ccc(I)cc12 | 0.844 | 1.06 | 0.835 | 0.494 | 1.41 | 1.37 | -0.715 | 1.5 | 0.288 | -0.919 (inactive) | 0.984 | -0.469 (inactive) | -0.282 (inactive) | 0.423 (inactive) | -0.142 (inactive) | 0.0708 | 0.434 | 0.418 | 0.83 | 1.94 |
| [N-]=[N+]=NCc1ccccc1C[C@]1(C(=O)N2CCCCC2)COC(c2ccc(OCCCO)cc2)=N1 | 1.13 | 1.07 | 0.401 | 0.932 | 0.687 | 0.765 | 2.45 | -0.432 | 0.827 | -1.71 (inactive) | 0.114 | -4.72 (inactive) | -0.919 (inactive) | 1.93 (inactive) | 1.43 (inactive) | 0.997 | -0.441 | 0.555 | 0.278 | 0.349 |
| O=C1C2C=CC(C(O)C3CC=CCC3)N(Nc3ccc([N+](=O)[O-])cc3)C2C(=O)N1c1ccccc1 (stereo not given) | 2.2 | 1.2 | 0.876 | 0.994 | 1.36 | 0.0341 | -0.861 | 0.307 | 0.862 | 0.83 (inactive) | 0.632 | -0.574 (inactive) | -0.917 (inactive) | 1.23 (inactive) | 1.13 (inactive) | 0.941 | 0.74 | 0.26 | 0.483 | 0.606 |
| COC(=O)[C@@]1(Cc2ccc(F)cc2)[C@H]2c3cc(C(=O)N(C)C)n(Cc4ccsc4Br)c3C[C@H]2CN1C(=O)c1ccccc1 | 0.77 | 1.12 | 1.96 | 1.04 | -0.161 | 0.021 | -0.51 | -0.675 | 1.04 | 1.18 (inactive) | 2.41 | -1.49 (inactive) | 0.00128 (inactive) | 1.73 (inactive) | -0.0932 (inactive) | 1.66 | 2.03 | -0.0698 | 0.39 | -0.635 |
| CN(C)C(=O)[C@]1(CCS(=O)(=O)c2ccccc2)N=C(c2ccc(OCCCO)cc2)O[C@@H]1c1ccccc1CN=[N+]=[N-] | 2.64 | 1.26 | 1.08 | 0.994 | 0.983 | 1.45 | -0.381 | -0.421 | 0.774 | -0.345 (inactive) | 0.485 | -0.915 (inactive) | -0.813 (inactive) | 0.0686 (inactive) | 0.236 (inactive) | 1.54 | -0.0332 | 0.408 | 0.927 | -0.405 |
| CC1CC/C=C\[C@H]2OC34C=CCN(CCN5CCOCC5)C(=O)[C@H]3N(C(CO)C(C)C)C(=O)[C@@H]4C2C(=O)O1 (stereo not given in full) | -0.622 | -0.033 | -0.125 | -0.248 | -0.277 | -0.3 | 0.302 | 0.544 | -0.281 | -0.723 (inactive) | 0.115 | 0.211 (inactive) | 1.52 (inactive) | -0.0778 (inactive) | 0.341 (inactive) | -0.0429 | -0.128 | 1 | -0.05 | 0.795 |
| C=C(/C=C\CNS(=O)(=O)c1ccc(C)cc1)[C@H](O)[C@H]1CCCN1S(=O)(=O)c1ccccc1[N+](=O)[O-] | 0.721 | 0.427 | 0.445 | 0.191 | 0.216 | 0.272 | -0.321 | 0.177 | 0.878 | -1.1 (inactive) | 0.0313 | -4.19 (inactive) | 0.227 (inactive) | 13 (active) | 0.121 (inactive) | -0.0435 | -0.0986 | 0.345 | -0.0414 | 0.17 |
| COC(=O)[C@@]1(Cc2ccc(F)cc2)[C@H]2c3cc(C(=O)N4CCCC4)n(Cc4ccc(OC(F)(F)F)cc4)c3C[C@H]2CN1C(=O)c1ccccc1 | -0.509 | 1.05 | 0.415 | -0.276 | -0.752 | -0.685 | 0.559 | -1.69 | 0.135 | 1.38 (inactive) | -0.0554 | -0.0066 (inactive) | -0.679 (inactive) | -0.185 (inactive) | 0.137 (inactive) | -0.203 | 0.0306 | -0.0112 | 0.395 | -1.02 |
| C[C@]12C(=O)N(CCO)[C@@H]3C(=O)N(c4ccc(Cl)cc4)CC=CC31O[C@@H]1/C=C\CCCOC(=O)C12 (stereo not given in full) | -0.415 | -0.639 | -0.422 | -0.333 | -0.178 | -0.711 | -0.574 | -0.185 | -0.839 | -0.0708 (inactive) | -0.68 | 0.0051 (inactive) | -0.21 (inactive) | 0.467 (inactive) | 0.0098 (inactive) | -0.542 | -0.21 | -1.5 | -0.706 | 1.18 |
| CC1(C)OB(/C=C\CC(OC(=O)c2ccncc2)c2ccccc2)OC1(C)C (stereo not given) | 1.33 | 0.22 | -0.113 | -0.857 | -0.397 | -1.03 | -0.242 | -1.2 | -1.28 | -0.0512 (inactive) | 0.496 | -0.635 (inactive) | 0.135 (inactive) | 3.3 (inactive) | 0.174 (inactive) | -0.452 | -0.383 | 0.432 | -0.232 | -0.476 |
